Among all 220,000 compounds or so, about 2,000 (0.91%) were called active. Another 2% or so got no clear call; they are omitted. Rule as the data show it: inconclusive = inhibition above about 80% without an active follow-up result; inactive = below that; test concentration not stated here. These entries were drawn from the full list. Results with a measured potency or affinity are listed apart.
Assay: M. tuberculosis H37Rv growth inhibitors, H37Rv strain (AID 1626);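 also: bacteria incubated seven days before Alamar blue readout; 0% = bacteria only wells and 100% = bacteria with antibiotic wells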
Settings: stronger effect = higher value, concentration not given here

SMILES	inhibition
CCOC(=O)CSc1nc2ccccc2c(=O)n1CC(C)C	7.35% (inactive)
CCOC(=O)C1(CCOc2ccccc2)CCN(Cc2cccc(-n3cccn3)c2)CC1	-2.65% (inactive)
CCOC(=O)C1(CCOc2ccccc2)CCN(Cc2ccc(-n3cccn3)cc2)CC1	4.73% (inactive)
CCc1cc2c(SCC(=O)N(CC)c3c(N)n(Cc4ccccc4)c(=O)[nH]c3=O)ncnc2s1	5.81% (inactive)
Clc1ccc(-c2csc(N/N=C/c3ccc4c(c3)OCO4)n2)cc1	48.7% (inactive)
CCNC(=O)Nc1nc2ccccc2s1	4.21% (inactive)
Cc1ccc(OCCCCn2ccnc2)c(Cl)c1	56.8% (inactive)
Cc1cccc(Cl)c1OCCCCn1ccnc1	3.12% (inactive)
Cc1cc(OCCCn2ccnc2)cc(C)c1Cl	16.8% (inactive)
Cc1cc(OCCCCn2ccnc2)cc(C)c1Cl	51.5% (inactive)
O=C(CCN1C(=O)c2ccccc2C1=O)Nc1ccc(S(=O)(=O)N2CCOCC2)cc1	-4.04% (inactive)
Cc1cc(C)cc(OCC(O)CN2C(=O)NC(C)(C)C2=O)c1 (stereo unspecified)	-17.8% (inactive)
FC(F)(F)c1cccc(NC(=S)N2CCN(c3ccccc3)CC2)c1	-3.11% (inactive)
CC(NC(=O)Cn1cc(C(=O)C2CC2)c2ccccc21)c1ccccc1 (stereo unspecified)	6.54% (inactive)
CC(C)OC(=O)c1cc(C(=O)c2cc(Br)ccc2O)coc1=N	-3.62% (inactive)
COC(=O)c1cc(C(=O)c2cc(Cl)ccc2O)coc1=N	3.92% (inactive)
Nc1nnc(SCC(=O)c2ccc([N+](=O)[O-])cc2)s1	-6.55% (inactive)
COc1ccc(S(=O)(=O)N(C)c2ccc(C(N)=O)cc2)cc1	3% (inactive)
O=C(NCc1ccc2c(c1)OCO2)C1CC(=O)N(C2CCCCCCC2)C1 (stereo unspecified)	5.14% (inactive)
Cc1ccc(-c2nnc(-n3ncc(C#N)c3N)c3ccccc23)cc1C	-8.25% (inactive)
COc1ccc2cc(C(=O)C3CCCN(C(=O)/C=C/c4ccccn4)C3)ccc2c1 (stereo unspecified)	1.13% (inactive)
COc1ccc(C2c3c(ncn(Cc4ccco4)c3=N)Oc3ccc4ccccc4c32)cc1 (stereo unspecified)	38.6% (inactive)
N=c1c2c(-c3ccccc3)c(-c3ccccc3)n(Cc3ccco3)c2ncn1CCO	20% (inactive)
N=c1c2c(-c3ccccc3)c(-c3ccccc3)n(Cc3ccco3)c2ncn1CCCO	15.2% (inactive)
COc1ccc(-c2oc3ncn(CCN4CCOCC4)c(=N)c3c2-c2ccc(OC)cc2)cc1	-3.67% (inactive)
CS(=O)(=O)N(CC(=O)Nc1ccccc1C(=O)N1CCCC1)c1cccc([N+](=O)[O-])c1	3.06% (inactive)
